The source made the active and inactive calls. How the source made its calls: active means hit-call score of the fitted dose curve at least 0.9, where 1 is the maximum; inactive means score below 0.9.
Legend:
[1] = ATG_CRE_CIS: Attagene CIS-FACTORIAL HepG2 Assay for human cAMP Responsive Element (CRE) binding protein 3 (AID 2282926); details: HepG2 CRE cis-reporter, Attagene multiplexed mRNA; actives raise or lower the signal
In short: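 Readout: fluorescently labelled reporter transcripts resolved by capillary electrophoresis after RT-PCR, taken 24 h post-dosing in transfected HepG2. Endogenous transcription factor activity drives each cis-element reporter; gain or loss of signal fitted relative to DMSO control.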

[2] = biological target: CCAAT/enhancer-binding protein beta (Homo sapiens) (UniProt P17676); test: ATG_C_EBP_CIS: Attagene CIS-FACTORIAL HepG2 Assay for human CCAAT/Enhancer Binding Protein (C/EBP) beta (AID 2282927); details: HepG2 Attagene cis-factorial transcription factor reporter; actives raise or lower the signal
Sequence of CCAAT/enhancer-binding protein beta (Homo sapiens) (P17676 whole entry, looked up): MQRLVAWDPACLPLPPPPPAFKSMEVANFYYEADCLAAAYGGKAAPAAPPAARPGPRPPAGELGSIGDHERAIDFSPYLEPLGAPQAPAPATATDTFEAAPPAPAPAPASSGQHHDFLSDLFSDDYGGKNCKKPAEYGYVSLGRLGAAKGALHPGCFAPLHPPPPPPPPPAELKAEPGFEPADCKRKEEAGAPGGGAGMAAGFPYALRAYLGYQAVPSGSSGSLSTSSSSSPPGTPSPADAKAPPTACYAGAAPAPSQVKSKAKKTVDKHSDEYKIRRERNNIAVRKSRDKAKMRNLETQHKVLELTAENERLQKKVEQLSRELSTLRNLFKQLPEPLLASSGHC
In short: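 Changes in reporter mRNA, rather than exogenous chimeric receptor activity, reflect native C/EBP signalling in transfected HepG2 cells dosed for 24 h; transcripts are detected by RT-PCR and capillary electrophoresis.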

[3] = ATG_DR4_LXR_CIS: Attagene CIS-FACTORIAL HepG2 Assay for human Liver X Receptor (LXR), DR4 submotif (AID 2282929); details: HepG2 Attagene DR4 cis-reporter, mRNA transcription; actives raise or lower the signal
In short: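 Measures endogenous transcription factor activity via a DR4-driven reporter transcript in human HepG2 cells. Compounds incubated 24 h; mRNA quantified by RT-PCR and capillary electrophoresis, analysed as gain or loss of signal versus DMSO.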

[4] = biological target: Aryl hydrocarbon receptor (Homo sapiens) (UniProt P35869); test: ATG_Ahr_CIS: Attagene CIS-FACTORIAL HepG2 Assay for human Aryl Hydrocarbon Receptor (Ahr) (AID 2282930); details: HepG2 AhR cis-factorial reporter transcription; actives raise or lower the signal
Sequence of Aryl hydrocarbon receptor (Homo sapiens) (P35869 whole entry, looked up): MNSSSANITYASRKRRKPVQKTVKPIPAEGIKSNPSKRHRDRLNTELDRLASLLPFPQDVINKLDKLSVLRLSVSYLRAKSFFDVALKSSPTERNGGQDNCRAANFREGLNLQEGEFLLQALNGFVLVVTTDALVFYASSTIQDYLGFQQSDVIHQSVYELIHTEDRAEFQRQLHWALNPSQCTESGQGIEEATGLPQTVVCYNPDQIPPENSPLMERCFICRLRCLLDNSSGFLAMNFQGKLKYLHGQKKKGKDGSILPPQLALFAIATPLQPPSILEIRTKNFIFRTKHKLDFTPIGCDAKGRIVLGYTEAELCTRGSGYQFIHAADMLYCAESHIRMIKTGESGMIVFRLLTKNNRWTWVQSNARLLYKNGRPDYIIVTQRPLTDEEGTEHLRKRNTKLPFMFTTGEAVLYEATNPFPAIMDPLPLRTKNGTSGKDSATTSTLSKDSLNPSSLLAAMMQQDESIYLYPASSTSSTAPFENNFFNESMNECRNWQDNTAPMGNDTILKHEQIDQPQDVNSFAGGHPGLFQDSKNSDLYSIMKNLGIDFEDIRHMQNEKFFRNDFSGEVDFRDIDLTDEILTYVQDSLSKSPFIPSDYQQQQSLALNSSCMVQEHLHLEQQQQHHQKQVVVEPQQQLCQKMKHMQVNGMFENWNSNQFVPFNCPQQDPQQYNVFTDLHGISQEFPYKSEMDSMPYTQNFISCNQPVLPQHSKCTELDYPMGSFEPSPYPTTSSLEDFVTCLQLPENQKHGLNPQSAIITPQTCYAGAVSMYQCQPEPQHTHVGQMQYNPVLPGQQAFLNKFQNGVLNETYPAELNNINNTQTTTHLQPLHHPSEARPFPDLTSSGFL
In short: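 HepG2, transient MRTU (cis) transfection, 24 h exposure. RNA → cDNA → PCR → 6-FAM primer extension → HpaI 2 h 37 C → CE. Fit: bidirectional, DMSO baseline.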

[5] = ATG_AP_1_CIS: Attagene CIS-FACTORIAL HepG2 Assay for human Activator Protein 1 (AP-1) (AID 2282931); details: HepG2 Attagene cis-factorial AP-1 reporter mRNA; actives raise or lower the signal
In short: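 Bidirectional concentration-response fitting against DMSO controls. Underlying signal: reporter mRNA from cis-promoter constructs in transiently transfected HepG2, measured after 24 h by RT-PCR and capillary electrophoresis.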

[6] = ATG_AP_2_CIS: Attagene CIS-FACTORIAL HepG2 Assay for human Activator Protein 2 (AP-2) (AID 2282932); details: HepG2 AP-2 cis-reporter, Attagene transcription factor profiling; actives raise or lower the signal
In short: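 Endogenous transcription factor activity is reported through transfected multiplex reporter constructs in HepG2, after 24 h of compound exposure. Transcripts were quantified by RT-PCR and capillary electrophoresis of fluorescent fragments. Bidirectional fit against DMSO.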

[7] = ATG_BRE_CIS: Attagene CIS-FACTORIAL HepG2 Assay for human Bone Morphogenetic Protein (BMP) Response Element (BRE) (AID 2282933); details: HepG2 BMP response element reporter, Attagene transcription factor profiling; actives raise or lower the signal
In short: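 HepG2 cells transiently transfected with multiplexed cis-element reporter units were dosed with chemical for 24 h. Reporter mRNA was measured by RT-PCR with fluorescent labelling, HpaI digestion and capillary electrophoresis; bidirectional fitting relative to DMSO.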

[8] = biological target: Retinoic acid receptor alpha (Homo sapiens) (UniProt P10276); test: ATG_DR5_RAR_CIS: Attagene CIS-FACTORIAL HepG2 Assay for human Retinoic Acid Receptor Alpha (RARE), DR5 submotif (AID 2282934); details: HepG2 Attagene cis-factorial RARE DR5 reporter, mRNA; actives raise or lower the signal;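 on AC50: reporter responds to endogenous RAR alpha beta and gamma in HepG2 not RARA alone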
Sequence of Retinoic acid receptor alpha (Homo sapiens) (P10276 whole entry, looked up): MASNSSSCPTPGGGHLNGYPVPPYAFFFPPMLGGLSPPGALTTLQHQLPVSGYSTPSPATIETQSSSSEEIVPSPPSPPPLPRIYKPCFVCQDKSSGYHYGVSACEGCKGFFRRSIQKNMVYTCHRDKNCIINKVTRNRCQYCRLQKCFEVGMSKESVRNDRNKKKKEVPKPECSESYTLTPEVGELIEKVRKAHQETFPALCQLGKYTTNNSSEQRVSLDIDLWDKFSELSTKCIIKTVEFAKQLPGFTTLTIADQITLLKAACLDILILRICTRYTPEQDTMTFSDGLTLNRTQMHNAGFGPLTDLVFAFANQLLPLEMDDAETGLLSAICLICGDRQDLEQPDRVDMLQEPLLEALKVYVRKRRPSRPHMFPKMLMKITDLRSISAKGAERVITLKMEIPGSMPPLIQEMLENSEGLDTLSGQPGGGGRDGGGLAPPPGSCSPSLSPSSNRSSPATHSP
In short: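 HepG2, transient cis-reporter transfection, 24 h exposure. mRNA readout: RT-PCR, FAM label, HpaI cut, capillary electrophoresis. DMSO baseline, gain/loss fitting.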

[9] = biological target: Transcription factor E2F1 (Homo sapiens) (UniProt Q01094); test: ATG_E2F_CIS: Attagene CIS-FACTORIAL HepG2 Assay for human E2F Transcription Factor 1 (AID 2282935); details: HepG2 Attagene cis-reporter, E2F reporter RNA transcripts; actives raise or lower the signal
Sequence of Transcription factor E2F1 (Homo sapiens) (Q01094 whole entry, looked up): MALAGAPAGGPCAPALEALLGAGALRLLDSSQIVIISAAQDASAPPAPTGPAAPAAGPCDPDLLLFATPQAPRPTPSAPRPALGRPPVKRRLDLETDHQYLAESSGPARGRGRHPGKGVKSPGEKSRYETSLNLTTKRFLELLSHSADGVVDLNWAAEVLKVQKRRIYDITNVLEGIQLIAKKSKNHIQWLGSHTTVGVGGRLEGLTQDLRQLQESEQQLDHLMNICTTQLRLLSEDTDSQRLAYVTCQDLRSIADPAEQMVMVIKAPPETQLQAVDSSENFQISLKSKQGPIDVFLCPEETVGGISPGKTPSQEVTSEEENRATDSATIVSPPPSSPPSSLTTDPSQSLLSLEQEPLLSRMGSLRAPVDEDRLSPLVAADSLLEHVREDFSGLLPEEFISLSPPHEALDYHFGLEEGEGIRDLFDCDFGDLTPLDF
In short: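 Gain or loss of reporter transcript, fitted against DMSO, reflects E2F1-driven transcription. Transiently transfected HepG2 dosed 24 h before RNA isolation. Quantified by fluorescent RT-PCR products separated by capillary electrophoresis.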

[10] = ATG_E_Box_CIS: Attagene CIS-FACTORIAL HepG2 Assay for human Enhancer Box (E-box) (AID 2282936); details: HepG2 E-box cis-reporter transcription, actives raise or lower the signal
In short: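 E-box-driven reporter transcripts measured in transiently transfected HepG2 after 24 h exposure: RNA reverse-transcribed, PCR-amplified, fluorescently labelled, digested and resolved by capillary electrophoresis. Gain or loss relative to DMSO.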

[11] = ATG_M_61_CIS: Attagene CIS-FACTORIAL HepG2 Assay for M61 Transcription Factor (Internal Marker) (AID 2282937); details: HepG2 Attagene CIS-FACTORIAL M61 internal marker reporter; actives raise or lower the signal
In short: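 Fluorescence from labelled cDNA fragments, separated by capillary electrophoresis, quantifies reporter induction. HepG2 cells bearing transiently transfected cis-promoter MRTUs were incubated with test chemical for 24 h; DMSO defined baseline for gain/loss fitting.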

[12] = ATG_EGR_CIS: Attagene CIS-FACTORIAL HepG2 Assay for human Early Growth Response 1 (EGR1) (AID 2282938); details: HepG2 Attagene CIS-FACTORIAL EGR reporter mRNA; actives raise or lower the signal
In short: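 Cell-based multiplex transcription assay: HepG2 carrying transfected cis-element reporter units, 24 h chemical treatment. Fluorescence from capillary electrophoresis of RT-PCR products gives mRNA levels; fitting is bidirectional relative to DMSO.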

[13] = ATG_M_19_CIS: Attagene CIS-FACTORIAL HepG2 Assay for M19 Transcription Factor (Internal Marker) (AID 2282939); details: HepG2 Attagene CIS-FACTORIAL M19 internal marker reporter; actives raise or lower the signal
In short: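 HepG2 cells transiently transfected with cis-regulated multiple reporter transcription units were dosed for 24 h; reporter mRNA was quantified by RT-PCR, 6-FAM primer-extension labelling, HpaI digestion and capillary electrophoresis, with bidirectional fitting against DMSO baseline.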

[14] = ATG_ERE_CIS: Attagene CIS-FACTORIAL HepG2 Assay for Estrogen Response Element (ERE) (AID 2282940); details: HepG2 ERE cis-reporter, Attagene RNA transcript; actives raise or lower the signal
In short: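 HepG2 cells transiently transfected with cis-promoter-driven multiplexed reporter transcription units report endogenous TF activity. After 24 h compound exposure, reporter mRNA is quantified by RT-PCR with capillary electrophoresis fluorescence; bidirectional fitting versus DMSO baseline.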

[15] = ATG_Ets_CIS: Attagene CIS-FACTORIAL HepG2 Assay for human Erythroblast Transformation Specific (ETS) (AID 2282941); details: HepG2 ETS cis-reporter transcription, actives raise or lower the signal
In short: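 RT-PCR/capillary electrophoresis fluorescence read-out of reporter mRNA; HepG2 transient multi-reporter transfection; 24 h compound exposure; gain or loss of signal fitted bidirectionally relative to DMSO.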

[16] = biological target: Hepatocyte nuclear factor 3-beta (Homo sapiens) (UniProt Q9Y261); test: ATG_FoxA2_CIS: Attagene CIS-FACTORIAL HepG2 Assay for human Forkhead box A2 (FOXA2) (AID 2282942); details: HepG2 cis-reporter transcription factor activity, 24 h; actives raise or lower the signal
Sequence of Hepatocyte nuclear factor 3-beta (Homo sapiens) (Q9Y261 whole entry, looked up): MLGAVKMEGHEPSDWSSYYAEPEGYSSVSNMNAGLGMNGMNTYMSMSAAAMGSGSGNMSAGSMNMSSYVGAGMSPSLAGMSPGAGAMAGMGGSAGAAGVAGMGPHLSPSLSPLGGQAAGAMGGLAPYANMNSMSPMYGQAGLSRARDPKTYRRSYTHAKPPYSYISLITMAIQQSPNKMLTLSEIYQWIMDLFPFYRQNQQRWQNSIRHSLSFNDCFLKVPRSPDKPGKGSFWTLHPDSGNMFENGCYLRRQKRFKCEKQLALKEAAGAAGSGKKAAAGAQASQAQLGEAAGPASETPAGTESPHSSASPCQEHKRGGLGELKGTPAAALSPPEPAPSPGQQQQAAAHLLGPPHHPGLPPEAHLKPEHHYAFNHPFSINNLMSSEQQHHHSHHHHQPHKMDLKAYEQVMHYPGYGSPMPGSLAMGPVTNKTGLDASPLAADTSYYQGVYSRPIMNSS
In short: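 In transiently transfected human HepG2 cells, promoter-driven reporter mRNA levels after 24 h chemical exposure are determined via RT-PCR with capillary electrophoresis. DMSO serves as baseline for bidirectional fitting.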

[17] = ATG_FoxO_CIS: Attagene CIS-FACTORIAL HepG2 Assay for human Forkhead box O (FoxO) (AID 2282943); details: HepG2 Attagene cis-reporter, FoxO element, mRNA; actives raise or lower the signal
In short: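 Human hepatoma HepG2 cells carry transiently introduced reporter transcription units controlled by cis promoter elements. Chemical treatment lasted 24 h, and mRNA signal was compared with DMSO.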

[18] = ATG_GATA_CIS: Attagene CIS-FACTORIAL HepG2 Assay for human GATA Binding Protein (AID 2282944); details: HepG2 GATA cis-element reporter, Attagene multiplex mRNA; actives raise or lower the signal
In short: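 HepG2 cells transiently transfected with multiplexed cis-element reporter units reflecting endogenous transcription factor activity; reporter mRNA measured after 24 h dosing by RT-PCR, 6-FAM labeling, HpaI digestion and capillary electrophoresis. Bidirectional fitting versus DMSO baseline.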

[19] = ATG_GLI_CIS: Attagene CIS-FACTORIAL HepG2 Assay for human Zinc Finger Protein GLI1 (AID 2282945); details: HepG2, Attagene cis-factorial reporter mRNA, GLI element; actives raise or lower the signal
In short: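 Bidirectional curve fits relative to DMSO, using reporter mRNA levels from RT-PCR plus capillary electrophoresis. Cells were HepG2 transiently carrying cis-regulated reporter constructs, harvested 24 h after dosing.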

[20] = ATG_CMV_CIS: Attagene CIS-FACTORIAL HepG2 Assay for human CMV (Internal Marker) (AID 2282928); details: HepG2 CMV promoter reporter, transcription factor profiling; actives raise or lower the signal;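 further: endpoint acts as a background internal control marker rather than a target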
In short: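 Readout: fluorescent reporter cDNA fragments separated by capillary electrophoresis after RT-PCR and HpaI cut. Cells: HepG2 carrying transfected cis-promoter reporter constructs, dosed 24 h. Endpoint serves as background internal-marker control, fit bidirectionally versus DMSO.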

Measured: AC50

CC(C)c1ccc(C=O)cc1
not listed: [20]
inactive: all other assays above

CCN(CCC#N)c1ccc(N=Nc2c(Cl)cc([N+](=O)[O-])cc2Cl)cc1
active: [5] 27 µM
not listed: [20]
inactive: all other assays above

C(=CC=Nc1ccccc1)C=CNc1ccccc1
active: [5] 100 µM
not listed: [4] | [9]
inactive: all other assays above

CC(CC=O)c1ccccc1 (stereo not given)
active: [3] 71.7 µM | [4] 123 µM | [5] 131 µM | [14] 112 µM
not listed: [20]
inactive: all other assays above

Cc1cc(C)c(C(=O)O)c(C)c1
not listed: [4] | [18]
inactive: all other assays above

CCN(CCO)c1cccc(C)c1
active: [4] 55 µM
not listed: [6] | [20]
inactive: all other assays above

Cc1cc(=O)n(-c2ccccc2)n1C
not listed: [4] | [9]
inactive: all other assays above

Cc1ccc(N/N=c2\c(=O)cc/c(=N/Nc3ccc(S(=O)(=O)O)cc3)c2=O)c(C)c1
active: [14] 100 µM
not listed: [4] | [16]
inactive: all other assays above

CCCCCCC1(C)CCC(=O)O1 (stereo not given)
active: [4] 44.4 µM
not listed: [20]
inactive: all other assays above

CCN(CC)c1ccc(C(=O)c2ccccc2C(=O)O)c(O)c1
not listed: [20]
inactive: all other assays above

CC(C)c1ccc2cc(C(C)C)ccc2c1
active: [1] 62 µM | [2] 64.6 µM | [4] 135 µM | [5] 55.8 µM | [8] 67 µM
not listed: [9] | [20]
inactive: all other assays above

CC(C)CCCCCOC(=O)CCS
not listed: [4] | [6]
inactive: all other assays above

O=c1[nH]c(=O)c2[nH]c(=O)[nH]c2[nH]1
not listed: [16] | [20]
inactive: all other assays above

Cc1cccc(OCCOc2cccc(C)c2)c1
not listed: [20]
inactive: all other assays above

C[Si](C)O[Si](C)(C)O[Si](C)(C)O[Si](C)C
active: [14] 46.2 µM
not listed: [16] | [18] | [20]
inactive: all other assays above

From PubChem BioAssay (EPA / NIEHS)
